PubChem BioAssay (Tox21)
Where “and” joins values, the source holds several entries; their conditions need not be identical. Equal entries are not always repeated. Inconclusive results are not listed. A call without a number means that no potency is given here. Where a structure was tested more than once in an assay, its records may differ in their call. Calls of active or inactive are those of the source. The call rests on the fitted dose curve; in most records, active means well fitted inhibition curve with a large enough effect in the repeat runs; inconclusive means weak or mixed curves; inactive means flat fitted curve, though single readings scatter.

Assay: qHTS assay to identify small molecule HDAC inhibitors (AID 1259364); further: nearly all actives have a fitted effect of over 45% in size; on activity change, negative = inhibition: top concentration of the series differs between compounds
Conditions: HCT-116 HDAC-Glo I/II luminescence, 2 h; series mostly up to 92.4 µM; activity change, negative = inhibition: at the top concentration
From the text: U.S. Tox21 Program National Center for Advancing Translational Sciences [NCATS] NIH Chemical Genomics Center [NCGC] U.S. Environmental Protection Agency [EPA] National Institutes of Environmental Health Sciences [NIEHS] National Toxicology Program [NTP] U.S. Food and Drug Administration [FDA] Tox21 Assay Overview: Histone deacetylases (HDACs) are a group of epigenetic enzymes that regulate gene expression by histone deacetylation. HDACs are capable of introducing epigenetic modifications and such aberrations contribute to the onset and progression of several human diseases, thus making HDACs a popular therapeutic target. For identifying endogenous class I/II HDAC inhibitors a homogenous, luminogenic HDAC I/II cell based assay was used to measure the relative activity of class I and II HDACs from cells. Wild type HCT-116 cells were used to screen Tox21 libraries for identifying class I/II HDAC inhibitors.
Tox21 Assay Protocol Summary: HCT-116 cells were dispensed at 1,500 per well in 5uL of culture medium into white solid bottom 1536-well plates (Greiner Bio-One, Monroe, NC) using a Multidrop Combi (Thermo Scientific, Waltham, MA) dispenser. The assay plates were incubated at 37 C and 5% CO2 for an overnight, and then 23nL of compounds dissolved in DMSO and positive control were transferred using a Pintool station (Wako, San Diego, CA). The assay plates were incubated at 37C and 5% CO2 for 2hr. After compound treatment, 4uL of HDAC-Glo reagent (Promega Corporation, Madison, WI) was added to each well of the assay plates using Flying Reagent Dispenser (FRD, Aurora Discovery, San Diego, CA) and incubated the assay plates at room temperature for 30min. The luminescence signal was quantified using a ViewLux plate reader (Perkin Elmer, Shelton, CT).
Potency means the concentration at half of the fitted maximal effect.

SMILES | activity change, negative = inhibition | Potency
CCCC(=O)c1ccccc1 | 8.42% (inactive) | –
CC[C@H]1CN2CCc3cc(OC)c(OC)cc3[C@@H]2C[C@@H]1C[C@H]1NCCc2cc(OC)c(OC)cc21 | – | inactive
Cc1cc(C(C)(C)C)c(O)c(C(C)(C)C)c1 | – | inactive
CC(=O)CC(C)=O | 3.17% (inactive) | –
CC(COc1ccccc1)N(CCCl)Cc1ccccc1 (stereo not given) | – | inactive
Nc1nc(=S)c2[nH]cnc2[nH]1 | – | inactive
COC(=O)c1cccc(C(=O)OC)c1 | – | inactive
CCc1ccc(C(c2ccc(CC)cc2)C(Cl)Cl)cc1 | – | inactive
O=C(O)c1cccc(C(=O)O)c1 | – | inactive
Cc1ccc(-c2cc(C(F)(F)F)nn2-c2ccc(S(N)(=O)=O)cc2)cc1 | – | inactive
O=C(OCc1ccccc1)c1ccc(O)cc1 | – | 12.2 µM (active) and 11.9 µM (active)
CCCCCCCCCCCCCCCCCl | 11.8% [at 19 µM] (inactive) | –
CCC(CO)(CO)COCC(CC)(CO)CO | 0.6% (inactive) | –
COc1cc(C(=S)N2CCOCC2)ccc1O | 2.14% [at 42.5 µM] (inactive) | –
CCCN[C@H]1CCc2nc(N)sc2C1 | – | inactive
O=Cc1ccc(Cl)cc1 | 6.51% (inactive) | –
CN1C(=O)c2ccc([N+](=O)[O-])cc2C1=O | -4.46% (inactive) | –
Cc1cccc(O)c1C | – | inactive
c1ccc2c(c1)-c1cccc3c1c-2cc1ccccc13 | – | inactive
C=CC(=O)OCCCCCCCC | -0.0611% (inactive) | –

SMILES | activity change, negative = inhibition | Potency
O=C(O[C@@H]1Cc2c(O)cc(O)cc2O[C@@H]1c1cc(O)c(O)c(O)c1)c1cc(O)c(O)c(O)c1 | – | inactive
COC(c1ccccc1)(c1ccccc1)[C@H](Oc1nc(C)cc(C)n1)C(=O)O | 0.709% [at 42.5 µM] (inactive) | –
O=C(O)CP(=O)(O)O | -2.35% [at 42.5 µM] (inactive) | –
CN(C)c1ccc2nc3ccc(=[N+](C)C)cc-3sc2c1 | – | 11.7 µM (active) and 10.9 µM (active) and 13.3 µM (active)
CCN(CC)CCOc1ccc(/C(=C(\Cl)c2ccccc2)c2ccccc2)cc1 | – | inactive
Cc1ccc(S(=O)(=O)Oc2ccc(N=Nc3ccc(-c4ccc(N=Nc5c(O)ccc6cc(S(=O)(=O)O)cc(S(=O)(=O)O)c56)c(C)c4)cc3C)cc2)cc1 | – | inactive
CC[C@]1(O)C[C@@H]2CN(CCc3c([nH]c4ccccc34)[C@@](C(=O)OC)(c3cc4c(cc3OC)N(C)[C@H]3[C@@](O)(C(=O)OC)[C@H](OC(C)=O)[C@]5(CC)C=CCN6CC[C@]43[C@@H]65)C2)C1 | – | inactive
CC(C)(C)NCC(O)c1cc(O)cc(O)c1 (stereo not given) | 17.8% [at 42.5 µM] (inactive) | –
CC(=O)CC(=O)Nc1ccc2[nH]c(=O)[nH]c2c1 | -0.187% (inactive) | –
CCN(CC)c1ccc2c(C)cc(=O)oc2c1 | – | inactive
C=C(C)C(=O)O | – | inactive
CC(C(O)c1ccc(O)cc1)N1CCC(Cc2ccccc2)CC1 (stereo not given) | -3.04% [at 42.5 µM] (inactive) | –
O=C(O)c1cn(-c2ccc(F)cc2)c2cc(N3CCNCC3)c(F)cc2c1=O | – | inactive
CC(C)(O)CCC(C)(C)O | 0.694% (inactive) | –
COc1ccc(COC(C)=O)cc1 | – | inactive
COc1ccc(Cc2cnc(N)nc2N)cc1OC | 0.0208% [at 42.5 µM] (inactive) | –
Cc1c(O)cccc1C(=O)N[C@@H](CSc1ccccc1)[C@H](O)CN1C[C@H]2CCCC[C@H]2C[C@H]1C(=O)NC(C)(C)C | – | inactive
O=C1CC2(CCCC2)CC(=O)N1CCCCN1CCN(c2ncccn2)CC1 | – | inactive
CC(C)C(=O)c1c(C(C)C)nn2ccccc12 | -4.41% [at 42.5 µM] (inactive) | –
CCn1c2ccccc2c2cc(N)ccc21 | – | inactive and 27.3 µM (active)
